AC50 and outcome data for 7 compounds are collected here from PubChem BioAssay (EPA / NIEHS).

Molecules are shown by their SMILES. Some structures have more than one record in an assay (separate samples or runs), and their calls can disagree. The source made the active and inactive calls. The calls were made as follows: active = hit-call score of the fitted dose curve at least 0.9, where 1 is the maximum; inactive = score below 0.9.

The nature of assay [1]: ATG_DR4_LXR_CIS: Attagene CIS-FACTORIAL HepG2 Assay for human Liver X Receptor (LXR), DR4 submotif (AID 2282929). The following applies: HepG2 Attagene DR4 cis-reporter, mRNA transcription; actives raise or lower the signal. The method, boiled down:
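HepG2 cells were transiently transfected with multiple cis-regulated reporter units and dosed for 24 hours. The DR4 reporter mRNA was quantified by RT-PCR, 6-FAM labelling and capillary electrophoresis. Bidirectional fits used DMSO as baseline.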

The nature of assay [2]: ATG_AP_1_CIS: Attagene CIS-FACTORIAL HepG2 Assay for human Activator Protein 1 (AP-1) (AID 2282931). The following applies: HepG2 Attagene cis-factorial AP-1 reporter mRNA; actives raise or lower the signal. An outline of the steps:
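HepG2 cells transiently transfected with cis-element-driven reporter transcription units, dosed for 24 hours. Reporter mRNA measured by RT-PCR, 6-FAM labelling, HpaI digestion and capillary electrophoresis. Bidirectional fitting against DMSO baseline.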

The nature of assay [3]: ATG_AP_2_CIS: Attagene CIS-FACTORIAL HepG2 Assay for human Activator Protein 2 (AP-2) (AID 2282932). The conditions noted are these: HepG2 AP-2 cis-reporter, Attagene transcription factor profiling; actives raise or lower the signal. The method, boiled down: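 Endogenous transcription factor activity is reported through transfected multiplex reporter constructs in HepG2, after 24 h of compound exposure. Transcripts were quantified by RT-PCR and capillary electrophoresis of fluorescent fragments. Bidirectional fit against DMSO.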

A short description of assay [4]: ATG_BRE_CIS: Attagene CIS-FACTORIAL HepG2 Assay for human Bone Morphogenetic Protein (BMP) Response Element (BRE) (AID 2282933). The following applies: HepG2 BMP response element reporter, Attagene transcription factor profiling; actives raise or lower the signal. An outline of the steps:
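A HepG2 multiplex reporter system measured inducible reporter mRNA 24 h post-dosing. Detection: RT-PCR, 6-FAM primer extension, HpaI digestion, capillary electrophoresis. Activity fitted bidirectionally relative to DMSO.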

Assay [5] concerns the target Retinoic acid receptor alpha (Homo sapiens) (UniProt P10276). Nature of the assay: ATG_DR5_RAR_CIS: Attagene CIS-FACTORIAL HepG2 Assay for human Retinoic Acid Receptor Alpha (RARE), DR5 submotif (AID 2282934).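 As to AC50: reporter responds to endogenous RAR alpha beta and gamma in HepG2 not RARA alone.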 The conditions noted are these: HepG2 Attagene cis-factorial RARE DR5 reporter, mRNA; actives raise or lower the signal. The method, boiled down:
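Transient MRTU transfection of HepG2; 24 h compound treatment; TriZol RNA, oligo(dT) RT, PCR, FAM labelling, capillary electrophoresis. Bidirectional fit vs DMSO. Endogenous TF activity at DR5 RARE.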

Assay [6] deals with Transcription factor E2F1 (Homo sapiens) (UniProt Q01094). Nature of the assay: ATG_E2F_CIS: Attagene CIS-FACTORIAL HepG2 Assay for human E2F Transcription Factor 1 (AID 2282935). The following applies: HepG2 Attagene cis-reporter, E2F reporter RNA transcripts; actives raise or lower the signal. An outline of the steps: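 Gain or loss of reporter transcript, fitted against DMSO, reflects E2F1-driven transcription. Transiently transfected HepG2 dosed 24 h before RNA isolation. Quantified by fluorescent RT-PCR products separated by capillary electrophoresis.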
Transcription factor E2F1 (Homo sapiens), sequence (Q01094 whole entry, looked up): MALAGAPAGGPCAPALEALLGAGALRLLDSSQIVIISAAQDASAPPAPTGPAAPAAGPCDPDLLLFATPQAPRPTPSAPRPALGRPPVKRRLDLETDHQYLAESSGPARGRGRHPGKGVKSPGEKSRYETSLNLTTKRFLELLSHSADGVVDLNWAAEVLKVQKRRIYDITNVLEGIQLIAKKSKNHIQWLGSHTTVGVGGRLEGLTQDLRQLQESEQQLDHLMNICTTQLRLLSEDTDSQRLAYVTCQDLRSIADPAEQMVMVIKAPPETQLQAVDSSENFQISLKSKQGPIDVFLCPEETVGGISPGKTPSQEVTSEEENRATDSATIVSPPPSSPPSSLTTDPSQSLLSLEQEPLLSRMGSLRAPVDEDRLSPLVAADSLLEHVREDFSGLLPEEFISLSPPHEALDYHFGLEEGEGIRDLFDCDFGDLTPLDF

The nature of assay [7]: ATG_E_Box_CIS: Attagene CIS-FACTORIAL HepG2 Assay for human Enhancer Box (E-box) (AID 2282936). The following applies: HepG2 E-box cis-reporter transcription, actives raise or lower the signal. An outline of the steps: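 E-box-driven reporter transcripts measured in transiently transfected HepG2 after 24 h exposure: RNA reverse-transcribed, PCR-amplified, fluorescently labelled, digested and resolved by capillary electrophoresis. Gain or loss relative to DMSO.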

The nature of assay [8]: ATG_M_61_CIS: Attagene CIS-FACTORIAL HepG2 Assay for M61 Transcription Factor (Internal Marker) (AID 2282937). The conditions noted are these: HepG2 Attagene CIS-FACTORIAL M61 internal marker reporter; actives raise or lower the signal. The method, boiled down:
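HepG2 cells transiently transfected with multiplexed cis-promoter reporter units reporting endogenous transcription factor activity, measured 24 h after dosing. Reporter mRNA quantified by RT-PCR and capillary electrophoresis; bidirectional fit against DMSO baseline.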

The nature of assay [9]: ATG_M_19_CIS: Attagene CIS-FACTORIAL HepG2 Assay for M19 Transcription Factor (Internal Marker) (AID 2282939). The following applies: HepG2 Attagene CIS-FACTORIAL M19 internal marker reporter; actives raise or lower the signal. An outline of the steps:
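Chemical-treated HepG2 (24 h) with MRTU constructs; reporter transcripts detected by fluorescent RT-PCR fragment analysis on capillary electrophoresis. Internal background marker, DMSO as baseline.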

Assay [10] can be described thus: ATG_Ets_CIS: Attagene CIS-FACTORIAL HepG2 Assay for human Erythroblast Transformation Specific (ETS) (AID 2282941). The following applies: HepG2 ETS cis-reporter transcription, actives raise or lower the signal. The method, boiled down:
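RT-PCR/capillary electrophoresis fluorescence read-out of reporter mRNA; HepG2 transient multi-reporter transfection; 24 h compound exposure; gain or loss of signal fitted bidirectionally relative to DMSO.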

The target in assay [11] is Hepatocyte nuclear factor 3-beta (Homo sapiens) (UniProt Q9Y261). As to the kind of experiment: ATG_FoxA2_CIS: Attagene CIS-FACTORIAL HepG2 Assay for human Forkhead box A2 (FOXA2) (AID 2282942). The conditions noted are these: HepG2 cis-reporter transcription factor activity, 24 h; actives raise or lower the signal. The method, boiled down:
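HepG2 transiently transfected with a multiplexed cis-promoter reporter library read endogenous FOXA2 activity. After 24 h compound exposure, reporter mRNA was quantified by RT-PCR, HpaI digestion and capillary electrophoresis. Bidirectional fit against DMSO.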

The nature of assay [12]: ATG_FoxO_CIS: Attagene CIS-FACTORIAL HepG2 Assay for human Forkhead box O (FoxO) (AID 2282943). The following applies: HepG2 Attagene cis-reporter, FoxO element, mRNA; actives raise or lower the signal. An outline of the steps: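 HepG2, transient MRTU transfection (cis element, endogenous TFs). Dose 24 h. TriZol RNA → oligo(dT) RT → PCR → 6-FAM primer extension → HpaI cut → CE. Gain/loss vs DMSO.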

Assay [13] is described as follows: ATG_GATA_CIS: Attagene CIS-FACTORIAL HepG2 Assay for human GATA Binding Protein (AID 2282944). The following applies: HepG2 GATA cis-element reporter, Attagene multiplex mRNA; actives raise or lower the signal. The method, boiled down: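 Transfected cis-reporter HepG2 cells were treated with chemicals for 24 hours. Total RNA was then converted to cDNA, amplified with reporter-specific primers and analysed by fluorescent capillary electrophoresis, using DMSO-treated wells as baseline.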

Assay [14] can be described thus: ATG_GLI_CIS: Attagene CIS-FACTORIAL HepG2 Assay for human Zinc Finger Protein GLI1 (AID 2282945). The conditions noted are these: HepG2, Attagene cis-factorial reporter mRNA, GLI element; actives raise or lower the signal. The method, boiled down: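 Bidirectional curve fits relative to DMSO, using reporter mRNA levels from RT-PCR plus capillary electrophoresis. Cells were HepG2 transiently carrying cis-regulated reporter constructs, harvested 24 h after dosing.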

Assay [15] addresses Bile acid receptor (Homo sapiens) (UniProt Q96RI1). Nature of the assay: ATG_IR1_CIS: Attagene CIS-FACTORIAL HepG2 Assay for human Nuclear Receptor Subfamily 1 Group H Member 4 (NR1H4), IR1 submotif (AID 2282946). The following applies: IR1 reporter transcription, actives raise or lower the signal. An outline of the steps: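 HepG2 cells transiently transfected with multiplexed cis-element reporter units read endogenous transcription factor activity. After 24 h compound exposure, reporter mRNA was quantified by RT-PCR, fluorescent labelling, HpaI digestion and capillary electrophoresis; bidirectional fitting versus DMSO baseline.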

The nature of assay [16]: ATG_ISRE_CIS: Attagene CIS-FACTORIAL HepG2 Assay for human Interferon Regulatory Factor 1 (IRF1) binding to an Interferon-Stimulated Response Element (ISRE) (AID 2282948). The conditions noted are these: HepG2 ISRE cis-reporter (Attagene), mRNA transcription readout; actives raise or lower the signal. An outline of the steps: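 Read-out: fluorescent RT-PCR products resolved by capillary electrophoresis, reporting endogenous transcription factor activity via ISRE-driven reporter mRNA in transfected HepG2 cells dosed for 24 h; gain or loss fitted relative to DMSO.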

Assay [17] deals with Aryl hydrocarbon receptor (Homo sapiens) (UniProt P35869). As to the kind of experiment: ATG_Ahr_CIS: Attagene CIS-FACTORIAL HepG2 Assay for human Aryl Hydrocarbon Receptor (Ahr) (AID 2282930). The following applies: HepG2 AhR cis-factorial reporter transcription; actives raise or lower the signal. The method, boiled down: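 Transient MRTU transfection of HepG2 → 24 h compound exposure → total RNA, oligo(dT) RT → PCR, 6-FAM extension, HpaI cut → CE fluorescence. DMSO = baseline; bidirectional curve fit.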
Aryl hydrocarbon receptor (Homo sapiens), sequence (P35869 whole entry, looked up): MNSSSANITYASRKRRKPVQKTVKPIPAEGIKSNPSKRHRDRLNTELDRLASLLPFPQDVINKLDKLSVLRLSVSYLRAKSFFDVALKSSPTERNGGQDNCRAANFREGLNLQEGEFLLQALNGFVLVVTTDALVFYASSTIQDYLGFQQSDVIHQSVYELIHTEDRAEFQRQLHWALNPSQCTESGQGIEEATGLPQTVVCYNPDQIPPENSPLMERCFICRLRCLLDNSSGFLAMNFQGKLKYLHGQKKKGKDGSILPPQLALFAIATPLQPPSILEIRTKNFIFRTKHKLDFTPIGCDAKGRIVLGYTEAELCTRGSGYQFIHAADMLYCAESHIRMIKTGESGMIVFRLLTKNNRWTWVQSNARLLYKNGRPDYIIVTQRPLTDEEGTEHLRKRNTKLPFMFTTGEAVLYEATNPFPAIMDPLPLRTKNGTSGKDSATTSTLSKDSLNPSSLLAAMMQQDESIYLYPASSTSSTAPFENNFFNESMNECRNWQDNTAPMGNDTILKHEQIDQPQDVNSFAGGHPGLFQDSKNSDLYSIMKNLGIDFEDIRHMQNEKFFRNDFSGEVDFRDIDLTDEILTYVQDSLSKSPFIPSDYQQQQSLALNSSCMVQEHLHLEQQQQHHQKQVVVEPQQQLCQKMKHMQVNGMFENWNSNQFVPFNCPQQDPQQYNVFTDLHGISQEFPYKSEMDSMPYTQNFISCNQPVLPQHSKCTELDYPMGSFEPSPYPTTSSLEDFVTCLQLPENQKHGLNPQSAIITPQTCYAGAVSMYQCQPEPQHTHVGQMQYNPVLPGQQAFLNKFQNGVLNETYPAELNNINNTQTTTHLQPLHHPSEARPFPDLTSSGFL

A short description of assay [18]: ATG_EGR_CIS: Attagene CIS-FACTORIAL HepG2 Assay for human Early Growth Response 1 (EGR1) (AID 2282938). The conditions noted are these: HepG2 Attagene CIS-FACTORIAL EGR reporter mRNA; actives raise or lower the signal. The method, boiled down:
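HepG2 cells transiently transfected with cis-element-driven multiplexed reporter units, dosed for 24 h. EGR1-element reporter mRNA quantified by RT-PCR, 6-FAM labelling, HpaI digestion and capillary electrophoresis; bidirectional fit versus DMSO.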

Assay [19] in a line: ATG_ERE_CIS: Attagene CIS-FACTORIAL HepG2 Assay for Estrogen Response Element (ERE) (AID 2282940). The following applies: HepG2 ERE cis-reporter, Attagene RNA transcript; actives raise or lower the signal. An outline of the steps:
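Human liver cells (HepG2) bearing transiently transfected, promoter-regulated reporter units were exposed 24 h. Reporter mRNA induction was detected by capillary electrophoresis of labelled RT-PCR products and fitted bidirectionally to DMSO.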

The nature of assay [20]: ATG_GRE_CIS: Attagene CIS-FACTORIAL HepG2 Assay for human Glucocorticoid Response Elements (GRE) (AID 2282947). The following applies: HepG2 GRE cis-reporter, Attagene multiplex mRNA; actives raise or lower the signal. An outline of the steps: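 Reporter transcripts read by RT-PCR with capillary electrophoresis fluorescence after a 24 h chemical exposure of HepG2 cells transiently transfected with multiple cis-element reporter units. Gain or loss fitted against DMSO.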

Bile acid receptor (Homo sapiens), sequence (Q96RI1 whole entry, looked up): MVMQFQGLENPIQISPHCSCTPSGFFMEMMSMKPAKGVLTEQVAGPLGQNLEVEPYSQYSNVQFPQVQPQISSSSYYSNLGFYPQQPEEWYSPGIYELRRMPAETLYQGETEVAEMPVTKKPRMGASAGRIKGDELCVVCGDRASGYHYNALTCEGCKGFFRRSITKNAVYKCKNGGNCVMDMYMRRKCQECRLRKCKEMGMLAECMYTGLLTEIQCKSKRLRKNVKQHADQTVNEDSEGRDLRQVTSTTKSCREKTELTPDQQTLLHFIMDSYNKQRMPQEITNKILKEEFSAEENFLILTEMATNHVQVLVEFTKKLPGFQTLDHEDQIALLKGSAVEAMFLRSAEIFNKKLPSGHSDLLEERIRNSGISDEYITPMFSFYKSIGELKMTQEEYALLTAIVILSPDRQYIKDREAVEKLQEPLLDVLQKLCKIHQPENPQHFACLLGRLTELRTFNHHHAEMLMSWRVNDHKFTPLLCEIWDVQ
Hepatocyte nuclear factor 3-beta (Homo sapiens), sequence (Q9Y261 whole entry, looked up): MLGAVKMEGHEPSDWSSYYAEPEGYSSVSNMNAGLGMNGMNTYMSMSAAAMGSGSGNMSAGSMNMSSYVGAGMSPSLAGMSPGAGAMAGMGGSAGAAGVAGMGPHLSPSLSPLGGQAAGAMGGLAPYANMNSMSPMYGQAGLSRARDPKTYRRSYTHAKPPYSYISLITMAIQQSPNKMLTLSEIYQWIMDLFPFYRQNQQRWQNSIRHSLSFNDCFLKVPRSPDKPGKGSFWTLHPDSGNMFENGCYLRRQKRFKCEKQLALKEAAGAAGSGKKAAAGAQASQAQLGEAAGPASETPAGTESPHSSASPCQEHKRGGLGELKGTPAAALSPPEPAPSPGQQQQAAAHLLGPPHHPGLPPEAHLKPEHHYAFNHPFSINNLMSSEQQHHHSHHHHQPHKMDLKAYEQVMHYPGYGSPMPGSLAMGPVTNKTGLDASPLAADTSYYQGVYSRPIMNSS
Retinoic acid receptor alpha (Homo sapiens), sequence (P10276 whole entry, looked up): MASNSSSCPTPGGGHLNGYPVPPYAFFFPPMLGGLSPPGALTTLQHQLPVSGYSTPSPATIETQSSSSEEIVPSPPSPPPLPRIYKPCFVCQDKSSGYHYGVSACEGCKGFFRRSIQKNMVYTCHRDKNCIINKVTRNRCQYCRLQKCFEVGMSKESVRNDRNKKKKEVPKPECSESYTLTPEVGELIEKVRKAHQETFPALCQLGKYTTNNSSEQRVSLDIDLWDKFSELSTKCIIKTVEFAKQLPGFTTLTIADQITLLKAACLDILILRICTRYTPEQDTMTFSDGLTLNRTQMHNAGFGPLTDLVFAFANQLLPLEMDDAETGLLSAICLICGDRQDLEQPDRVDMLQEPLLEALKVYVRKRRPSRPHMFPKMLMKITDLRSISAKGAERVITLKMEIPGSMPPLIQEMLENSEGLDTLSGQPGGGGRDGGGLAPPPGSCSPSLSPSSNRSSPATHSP

One may read the AC50 as the midpoint of the concentration-response curve, whichever way the signal moves. In the case of `Nc1ccc(N)cc1`, the AC50 in assay [1] was 44.6 µM (active); in [2], 70.9 µM (active); in assay [5], 37.5 µM (active); in assay [16], 100 µM (active). The compound was called inactive in assay [1], in assay [2], in [3], in assay [4], in assay [5] and in assay [6]. In addition, the outcome in [7], in assay [8], in assay [9], in assay [10], in assay [11] and in assay [12] was inactive. Also, the compound was classed as inactive in assay [13], in assay [14], in assay [15] and in assay [16].
`CC(C)(c1ccccc1)c1cc(-n2nc3ccccc3n2)c(O)c(C(C)(C)c2ccccc2)c1`: the compound was called inactive in assay [1], in [17], in assay [2], in [3], in [4] and in assay [5]. Besides, the result in [6], in [7], in assay [8], in [18], in [9] and in assay [19] was inactive. In addition, the compound was classed as inactive in [10], in assay [11], in assay [12], in [13], in assay [14] and in [20]. Also, the compound was classed as inactive in assay [16].
With `CCOC(=O)CCN(SN(C)C(=O)Oc1cccc2c1OC(C)(C)C2)C(C)C`, the AC50 was 100 µM (active) in assay [1], 151 µM (active) in [2], 163 µM (active) in [4] and 100 µM (active) in [15]. The compound was called inactive in assay [17], in assay [3], in assay [5], in [6], in [7] and in assay [8]. Moreover, the outcome in assay [18], in [9], in assay [19], in [10], in assay [11] and in assay [12] was inactive. Further, the outcome in assay [13], in [14] and in assay [16] was inactive.
With `Nc1nc(=S)[nH][nH]1`, the compound was classed as inactive in assay [1], in assay [17], in assay [2], in assay [3], in [4] and in [5]. In addition, the call in assay [6], in assay [7], in [8], in assay [18], in [9] and in assay [19] was inactive. Further, the compound was classed as inactive in [10], in [11], in [12], in assay [13], in assay [14] and in [20]. Also, the result in assay [16] was inactive.
With `COc1ccccc1N`, the compound was classed as inactive in assay [1], in [17], in assay [2], in [3], in [4] and in assay [5]. Further, the outcome in [6], in [7], in assay [8], in [18], in assay [9] and in [11] was inactive. Besides, the result in assay [12], in [13], in [14] and in [16] was inactive. Moreover, the AC50 in [17] is 78.3 µM (active).
Take `CC(F)(F)CC(F)(F)F`: the call in [1], in assay [17], in assay [2], in [3], in [4] and in assay [5] was inactive. Moreover, the compound was called inactive in assay [6], in [7], in assay [8], in [18], in assay [9] and in assay [19]. Also, the compound was classed as inactive in assay [10], in assay [11], in [12], in assay [13], in assay [14] and in assay [15]. Further, the call in [20] and in assay [16] was inactive.
`O=C(CCl)NCO`: the call in [1], in [17], in assay [2], in assay [3], in assay [4] and in [5] was inactive. The compound was classed as inactive in assay [6], in assay [7], in assay [8], in assay [18], in [9] and in assay [19]. For the same compound, the call in [10], in assay [11], in assay [12], in [13], in assay [14] and in [16] was inactive.
